Measurements from PubChem BioAssay (NCI).
About 83,000 compounds went through this panel and 20% of them were active in at least one assay; those are over-represented in the sample as a whole.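 Treatment: one concentration, 48 hours, 96-well format. Scoring: percent growth, with anything below 10 considered active.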 Activity calls are given as the source filed them.

Each molecule was assayed on NCI-H23 lung (assay: NCI-60 one-dose screen, 48 h (100 = growth as untreated, 0 = no growth, -100 = all killed)). Conditions: 10 µM.
Method: Growth inhibition of the NCI-H23 human Non-Small Cell Lung tumor cell line is measured as a screen for anti-cancer activity. Cells are grown in 96 well plates and exposed to the test compound for 48 hours. Compounds are tested at a single concentration, which is 10^-5 M for most compounds. The reported endpoint is percent growth (GI% or GIPRCNT), where numbers from 0 - 100% represent growth inhibition, and numbers from -100% - 0 represent cell death. For example, a value of 40 represents 60% growth inhibition. A value of 0 means no net growth occurred over the course of the experiment. A value of -40 indicates 40% of cells at the beginning of the experiment died by the end of the experiment. A value of -100 means all cells are dead at the end of the experiment.
NCI-60 Human Tumor Cell Lines Screen was performed using the standard one-dose NCI protocol, which is described in more detail at https://dtp.cancer.gov/discovery_development/nci-60/default.htm.
Compounds with GIPRCNT values below 10 were considered active. Activity score was based on GIPRCNT using the following formula: […]
Score is 0 for GIPRCNT values of 100 or above, 50 for GIPRCNT values of 0, and 100 for GIPRCNT values of -100.

Row | SMILES | growth
1 | O=[N+]([O-])c1cc(Cl)cc(Cl)c1O | 97.7% (inactive)
2 | CC(C)[N+]1(C)C2CC[C@@H]1CC(OC(=O)C(CO)c1ccccc1)C2 (stereo not given in full) | 92% (inactive)
3 | CSc1nc(S(C)(=O)=O)nc2[nH]c(=O)[nH]c12 | 98.8% (inactive)
4 | CN(C)CCCSc1ccccc1NC1=C(Cl)C(=O)C(Nc2ccccc2SCCCN(C)C)=C(Cl)C1=O | -43.4% (active)
5 | O=C(CCn1cnc2c(cc(-c3ccccc3)n2-c2ccccc2)c1=O)Nc1ccc(F)cc1 | 76.1% (inactive)
6 | O=C1c2ccccc2-c2c1c1cccnc1c(=O)n2C[C@H](O)CO | 56.6% (inactive)
7 | CCOC(=O)C1=CSC2=NC3=C(CCC/C3=C\c3cc(OC)c(OC)c(OC)c3)C(c3cc(OC)c(OC)c(OC)c3)N12 (stereo not given) | 52.3% (inactive)
8 | C=C(NC(=O)C(=C)NC(=O)c1csc(C2=NC3c4csc(n4)C4NC(=O)c5csc(n5)C(C(C)(O)C(C)O)NC(=O)C5CSC(=N5)C(=CC)NC(=O)C(C(C)O)NC(=O)c5csc(n5)C3(CC2)NC(=O)C(C)NC(=O)C(=C)NC(=O)C(C)NC(=O)C(C(C)CC)NC2C=Cc3c(C(C)O)cc(nc3C2O)C(=O)OC4C)n1)C(N)=O (stereo not given) | 43.2% (inactive)
9 | COc1ccc2nc(-c3ccc(Cl)cc3)cc(-c3nnc(SC/C(=N\O)c4ccccc4)n3-c3ccccc3)c2c1 | 92.9% (inactive)
10 | CCCCN1C(=O)CC(SC2CC(=O)N(CCCC)C2=O)C1=O (stereo not given) | 97.9% (inactive)
11 | CS(=O)(=O)c1nccc(-c2c(-c3cccc(O)c3)nc3sccn23)n1 | 109% (inactive)
12 | CS(=O)(=O)c1nccc(-c2c(-c3cccc(OCc4ccc(F)cc4)c3)nc3sccn23)n1 | 53% (inactive)
13 | O=C(CCc1nnc2sc(-c3cc(O)c(O)c(O)c3)nn12)c1nc2ccccc2[nH]1 | 88.9% (inactive)
14 | CN(C)CCCOc1ccc(NC2=C(Cl)C(=O)C(Nc3ccc(OCCCN(C)C)cc3)=C(Cl)C2=O)cc1 | -72% (active)
15 | CNS(=O)(=O)Oc1ccc(-c2sc3cc(OS(=O)(=O)NC)ccc3c2C(=O)c2ccc(OCCN3CCCCC3)cc2)cc1 | 65.6% (inactive)
16 | COc1ccc([C@H]2[C@H](C(=O)Nc3cccnc3)c3ccccc3C(=O)N2c2ccccc2)cc1 | 90.5% (inactive)
17 | O=C1c2c(c3c4ccccc4n(CCCCCCN4CCOCC4)c3c3[nH]c4ccccc4c23)C(=O)N1O | 81.5% (inactive)
18 | CC(C)c1cc(N=O)cc(C(C)C)c1O | 95.2% (inactive)
19 | COc1cc(-c2csc(NC(=O)Nc3cc(C(F)(F)F)cc(C(F)(F)F)c3)n2)cc(OC)c1OC | 4.18% (active)
20 | C#CCOc1c(OC)cc(C(=O)/C(C)=C/c2cccc(N=[N+]=[N-])c2)cc1OC | 36.4% (inactive)

Row | SMILES | growth
21 | O=C(N/N=C/c1ccc(Cl)cc1)c1ccc(Cc2n[nH]c(=O)c3cccnc23)cc1 | 90.6% (inactive)
22 | Cc1c(Cl)cccc1NC(=O)CCCl | 105% (inactive)
23 | Nc1nc(-c2cccnc2)nc2c1sc(=S)n2-c1ccccc1 | 103% (inactive)
24 | CN1CCc2c(sc3nc4n(-c5ccc(Cl)cc5)cnn4c(=O)c23)C1 | 91.8% (inactive)
25 | CC[N+](CC)=c1ccc2nc3c(cc(NCc4ccccc4)c4ccccc43)oc-2c1 | -76% (active)
26 | O=C(/C=C/C=C/c1c(C2CC2)nc2ccccc2c1-c1ccc(F)cc1)c1cccs1 | 20.7% (inactive)
27 | CS(=O)(=O)c1nccc(-c2c(-c3cccc(OCCN4CCOCC4)c3)nc3sccn23)n1 | 90.3% (inactive)
28 | COc1ccc(NC(=O)C2CC3C=CC2C3)c([N+](=O)[O-])c1 (stereo not given) | 96% (inactive)
29 | CC[C@H]1OC(=O)[C@H](C)[C@@H](O[C@H]2C[C@@](C)(OC)[C@@H](O)[C@H](C)O2)[C@H](C)[C@@H](O[C@@H]2O[C@H](C)C[C@H](N(C)C)[C@H]2O)[C@](C)(OC)C/C(C)=C2/O[C@@]1(C)C=C2C | 83.9% (inactive)
30 | CC1(C)N=C(N)N=C(N)N1c1cccc(C#N)c1 | 75.2% (inactive)
31 | COc1ccc(C2=Cn3c(CCC(=O)c4nc5ccccc5[nH]4)nnc3SC2)cc1 | 94.5% (inactive)
32 | Clc1ccc(/C=C2\CCCC3C2=Nc2ccccc2NC3c2ccc(Cl)cc2)cc1 (stereo not given) | 83.3% (inactive)
33 | CCOC(=O)c1cc(C(=O)c2ccc(OC)c(OC)c2)n2ccncc12 | 97.4% (inactive)
34 | CC(=O)[C@H]1CC[C@]2(C)[C@@H]1CC[C@@H]1[C@@]3(C)CC(CCC#N)(CCC#N)C(=O)C(C)(C)[C@@H]3CC[C@]12C | 86.7% (inactive)
35 | COc1cc(C(=O)N2CCN(c3cc4c(cc3F)c(=O)c(C(=O)NO)cn4C3CC3)CC2)cc(OC)c1OC | 94.9% (inactive)
36 | Nc1nc(Cn2c(-c3nonc3N)nc3ccccc32)nc(N2CCCCC2)n1 | 90.5% (inactive)
37 | O=C1/C=C/[C@@H](O)[C@@H]2C[C@@H](O)C[C@H]2/C=C/CCC[C@H](CCc2ccc(NC(=S)Nc3ccc4c(c3)C(=O)OC43c4ccc(O)cc4Oc4cc(O)ccc43)cc2)O1 | 4.65% (active)
38 | CN(C)CCCN1c2ccccc2CCc2ccc(Cl)cc21 | 71.2% (inactive)
39 | COc1cc(-c2nn(-c3cccc(NC(=O)NCCNC(=O)c4ccccc4)c3)cc2-c2ccncc2)ccc1Cl | 19.7% (inactive)
40 | Cn1c2ccccc2c2c3[nH][nH]c(=O)c3c3c4ccccc4[nH]c3c21 | 19.2% (inactive)
